PubChem BioAssay (Tox21)
Unmarked numbers belong to inactive results. Results filed as inconclusive are left out. Entries that show only a call come without a potency. Calls of active or inactive are those of the source. Unless noted, calls come from the whole dose curve; as a rule, active = well fitted curve in the direction sought with a large enough effect in the repeat runs; inconclusive = weak or mixed curves; inactive = no such curve, though single readings can be large; an effect the other way counts as inactive or inconclusive.

How the values were obtained:
[1] = A CellTox Green Cytotoxicity Assay to monitor cytotoxicity in HepG2 cells - 8 hour (AID 1224890); note: nearly all actives have a fitted effect of over 45% in size
Procedure, shortened: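 HepG2 cells, 600/well, preincubated 5 h with CellTox Green dye, then exposed to Tox21 compounds in DMSO at 37 C for up to 40 h. Dead-cell DNA fluorescence read at the indicated time point.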

[2] = qHTS assay to identify small molecule antagonists of the androgen receptor (AR) signaling pathway using the MDA cell line in the presence of 0.5 nM R1881 - cell viability counter screen (AID 1259242); note: nearly all actives have a fitted effect of over 45% in size
Procedure, shortened: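 MDA-kb2 cells (MMTV-luciferase, AR/GR responsive) were treated with compounds plus 0.5 nM R1881 (final) for 16 hr at 37C, 0% CO2. Viability was then read in the same wells as live-cell protease fluorescence (CellTiter-Fluor, 30 min).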

[3] = qHTS assay to identify small molecule HDAC inhibitors (AID 1259364); note: top concentration of the series differs between compounds; nearly all actives have a fitted effect of over 45% in size
Procedure, shortened: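 Wild-type HCT-116 cells, plated overnight at 37 C, exposed to compounds 2 hr at 37 C; luminogenic HDAC-Glo substrate then added 30 min at room temperature. Luminescence reports relative endogenous class I/II HDAC activity.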

[4] = qHTS assay to identify small molecule HDAC inhibitors - cell viability counter screen (AID 1259365); note: series mostly up to about 92 µM; nearly all actives have a fitted effect of over 50% in size
Procedure, shortened: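 Luminescence from CellTiter-Glo, developed 30min at room temperature, reports viability of wild-type HCT-116 cells treated 2hr with compounds at 37 C and 5% CO2 after overnight plating.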

[5] = qHTS assay to identify small molecule agonists of the sonic hedgehog signaling (Shh) pathway - cell viability counter screen (AID 1259366); note: nearly all actives have a fitted effect of over 50% in size
Procedure, shortened: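 Cytotoxicity counter screen run in the same wells as the Shh reporter assay. NIH/3T3 cells carrying a Gli1 response element–driven luciferase were treated with DMSO-dissolved compounds for 24hr, and live-cell protease activity was measured with CellTiter-Fluor.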

[6] = qHTS assay to identify small molecule antagonists of the sonic hedgehog signaling (Shh) pathway - cell viability counter screen (AID 1259367); note: nearly all actives have a fitted effect of over 55% in size
Procedure, shortened: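 Cells: 3T3 Gli1-Luc, 2,000/well, 4 hr pre-incubation. Compounds in DMSO, then conditioned medium. Incubation 24 hr, 37C, 5% CO2. CellTiter-Fluor at 23 hr, 1 hr, fluorescence.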

[7] = qHTS assay to identify small molecule agonists of the sonic hedgehog signaling (Shh) pathway (AID 1259368; calls by dose curve;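 note: NIH/3T3-derived 3T3Gli1-Luc cells carrying a stable Gli1-driven firefly luciferase reporter; series mostly up to about 92 µM; nearly all actives have a fitted effect of over 15% in size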)
Procedure, shortened: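 NIH/3T3-derived 3T3Gli1-Luc cells with stably integrated Gli1-driven firefly luciferase, 2,000 cells/well, compounds added after 4 hr. Incubated 24 hr at 37C, 5% CO2; luminescence read after 30 min with luciferase reagent at room temperature.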

[8] = qHTS assay to identify small molecule antagonists of the sonic hedgehog signaling (Shh) pathway (AID 1259369; calls by dose curve; note: nearly all actives have a fitted effect of over 45% in size; note: potency is the fitted concentration of half-maximal effect)
Procedure, shortened: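 NIH/3T3-derived Gli1-Luc reporter cells plated 4 h, dosed with compound, then stimulated with conditioned medium for 24 h at 37 C. Firefly luciferase luminescence read after 30 min with detection reagent at room temperature.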

[9] = biological target: Estrogen receptor beta (Homo sapiens) (UniProt Q92731); test: qHTS assay to identify small molecule agonists of the estrogen receptor beta (ER-beta) signaling pathway (AID 1259377; active = well fitted activation curve with a large enough effect in the signal ratio in the repeat runs, not every such curve was filed as active; the % refers to the signal ratio)
Procedure, shortened: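 HEK293T ER-beta-UAS-bla; 2% charcoal-stripped FBS; cells pre-incubated 6 hr, compound 16 hr, 37C/5% CO2; LiveBLAzer B/G FRET substrate 2 h RT; fluorescence intensity read.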

[10] = qHTS assay to identify small molecule agonists of the androgen receptor (AR) signaling pathway in the presence of an antagonist - cell viability counter screen (AID 1259379);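 note: MDA-kb2 human breast cancer cells carrying an MMTV luciferase reporter; series mostly up to about 92 µM; nearly all actives have a fitted effect of over 25% in size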
Procedure, shortened: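 MDA-kb2 cells (MMTV-luciferase, AR/GR), 3,000/well, 5 h attachment, then 3.0 µM nilutamide (final) and compounds at 15 concentrations. Viability by CellTiter-Fluor fluorescence after 16 h at 37 °C, 0% CO2, in the reporter wells.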

[11] = qHTS assay to identify small molecule agonists of the estrogen receptor beta (ER-beta) signaling pathway - cell viability counter screen (AID 1259380); note: nearly all actives have a fitted effect of over 30% in size
Procedure, shortened: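 ER-beta-UAS-bla HEK293T cells in medium with 2% charcoal-stripped FBS, pre-incubated 6 hr, then treated 16 hr at 37C. Cytotoxicity read in the same wells by CellTiter-Glo luminescence after 30 min at room temperature.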

[12] = qHTS assay to identify small molecule antagonists of the estrogen receptor beta (ER-beta) signaling pathway - cell viability counter screen (AID 1259382);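 note: HEK293T cells carrying ER-beta-UAS-bla reporter stimulated with estradiol; series mostly up to about 92 µM; nearly all actives have a fitted effect of over 55% in size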
Procedure, shortened: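 ER-beta-UAS-bla HEK293T cells in 2% charcoal-stripped FBS medium, treated with compound plus 1 nM 17-beta-estradiol for 16 h at 37C. Viability read by CellTiter-Glo luminescence after 30 min at room temperature in the same wells.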

[13] = qHTS assay to identify small molecule agonists or antagonists of the thyroid stimulating hormone receptor (TSHR) signaling pathway - wild type cell line counter screen (AID 1259384; calls by dose curve)
Procedure, shortened: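 Counter screen in untransfected Hek293: compounds (15-point titration, triplicate) plus phosphodiesterase inhibitor Ro20-1724 added after 18 h plating; 30 min RT. Intracellular cAMP via competitive d2/cryptate immunoassay, 1 h incubation.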

[14] = biological target: Estrogen receptor beta (Homo sapiens) (UniProt Q92731); test: qHTS assay to identify small molecule antagonists of the estrogen receptor beta (ER-beta) signaling pathway (AID 1259378; active = well fitted inhibition curve with a large enough effect in the signal ratio in the repeat runs, not every such curve was filed as active; the % refers to the signal ratio)
Procedure, shortened: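 Antagonist mode: compounds added to beta-lactamase reporter HEK293T ER-beta-UAS cells stimulated with E2 (1nM final), 16 hr at 37C. LiveBLAzer B/G FRET substrate, 2 hours room temperature, fluorescence read-out.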

[15] = qHTS assay to identify small molecule antagonists of the estrogen receptor alpha (ER-alpha) signaling pathway using the BG1 cell line in the presence of 0.1 nM 17-beta-estradiol - cell viability counter screen (AID 1259241); note: nearly all actives have a fitted effect of over 40% in size
Procedure, shortened: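 VM7Luc4E2, 4,000 cells/well, phenol red-free medium + 10% charcoal-stripped FBS; 24 hr plating; cpd + 0.1 nM E2 final, 22 hr 37C/5% CO2; CellTiter-Fluor 30 min, fluorescence.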

[16] = biological target: Androgen receptor (Homo sapiens) (UniProt P10275); test: qHTS assay to identify small molecule antagonists of the androgen receptor (AR) signaling pathway using the MDA cell line in the presence of 0.5 nM R1881 (AID 1259243); note: nearly all actives have a fitted effect of over 50% in size
Procedure, shortened: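 MDA-kb2 cells (MMTV-luciferase, responsive to AR and GR) at 3,000/well, rested 5 h at 37C, 0% CO2, then given compounds plus 0.5 nM R1881 (final) for 16 hr. Luciferase read with ONE-Glo after 30 min at room temperature.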

[17] = biological target: Estrogen receptor (Homo sapiens) (UniProt P03372); test: qHTS assay to identify small molecule antagonists of the estrogen receptor alpha (ER-alpha) signaling pathway using the BG1 cell line in the presence of 0.1 nM 17-beta-estradiol (AID 1259244); note: nearly all actives have a fitted effect of over 50% in size
Procedure, shortened: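 VM7Luc4E2 cells (endogenous full-length ER-alpha, 4×ERE-luciferase), kept 5 days in phenol red-free, charcoal-stripped FBS medium; 4,000 cells/well. Compounds added with 0.1 nM (final) 17beta-estradiol, 22 hr at 37C; luminescence read with ONE-Glo after 30 min.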

[18] = qHTS assay to identify small molecule phospholipidosis (PLD) inducers (AID 1259344; active = well fitted curve in the direction sought with a large enough effect; an effect the other way counts as inactive or inconclusive)
Procedure, shortened: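 Phospholipidosis is scored by imaging LipidTOX-stained pits in HepG2 cells exposed to compound for 24 h at 37 C; pit counts and integrated intensities per well and per cell serve as outputs.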

[19] = biological target: Androgen receptor (Homo sapiens) (UniProt P10275); test: qHTS assay to identify small molecule agonists of the androgen receptor (AR) signaling pathway in the presence of an antagonist (AID 1259381; calls by dose curve; note: nearly all actives have a fitted effect of over 15% in size)
Procedure, shortened: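 MDA-kb2 cells carrying MMTV-luciferase (AR/GR responsive), 3,000 cells/well, co-treated with 3.0 uM nilutamide final. Compounds at 15 concentrations, 16 hr at 37C without CO2. Luciferase luminescence read after 30 min with ONE-Glo.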

[20] = biological target: Estrogen receptor (Homo sapiens) (UniProt P03372); test: qHTS assay to identify small molecule agonists of the estrogen receptor alpha (ER-alpha) signaling pathway in the presence of an antagonist (AID 1259383; calls by dose curve; note: top concentration of the series differs between compounds; nearly all actives have a fitted effect of over 15% in size)
Procedure, shortened: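 VM7Luc4E2 cells express endogenous full-length ER-alpha with an ERE-luciferase reporter and were hormone-deprived for 5 days. Compounds at 15 concentrations were added with 10.0nM ICI-182,780 for 22hr at 37C. Luminescence was read with ONE-Glo.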

Sequence of Estrogen receptor (Homo sapiens) (P03372 whole entry, looked up): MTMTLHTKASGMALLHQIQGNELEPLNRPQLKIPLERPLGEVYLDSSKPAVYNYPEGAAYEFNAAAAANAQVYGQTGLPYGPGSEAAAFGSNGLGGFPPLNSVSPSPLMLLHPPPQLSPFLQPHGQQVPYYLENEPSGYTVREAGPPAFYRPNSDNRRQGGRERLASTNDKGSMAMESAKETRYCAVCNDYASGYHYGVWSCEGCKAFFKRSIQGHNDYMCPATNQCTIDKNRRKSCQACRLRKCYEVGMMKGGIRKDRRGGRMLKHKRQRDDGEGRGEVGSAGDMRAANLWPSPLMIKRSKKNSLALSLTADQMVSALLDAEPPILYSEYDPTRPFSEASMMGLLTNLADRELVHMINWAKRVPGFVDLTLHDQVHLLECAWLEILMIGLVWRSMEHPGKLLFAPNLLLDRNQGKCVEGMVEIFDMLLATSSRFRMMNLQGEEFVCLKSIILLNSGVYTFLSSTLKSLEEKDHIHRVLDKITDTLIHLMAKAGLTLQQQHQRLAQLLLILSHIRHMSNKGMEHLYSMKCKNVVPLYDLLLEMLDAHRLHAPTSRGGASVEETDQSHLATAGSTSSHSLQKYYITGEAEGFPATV
Sequence of Estrogen receptor beta (Homo sapiens) (Q92731 whole entry, looked up): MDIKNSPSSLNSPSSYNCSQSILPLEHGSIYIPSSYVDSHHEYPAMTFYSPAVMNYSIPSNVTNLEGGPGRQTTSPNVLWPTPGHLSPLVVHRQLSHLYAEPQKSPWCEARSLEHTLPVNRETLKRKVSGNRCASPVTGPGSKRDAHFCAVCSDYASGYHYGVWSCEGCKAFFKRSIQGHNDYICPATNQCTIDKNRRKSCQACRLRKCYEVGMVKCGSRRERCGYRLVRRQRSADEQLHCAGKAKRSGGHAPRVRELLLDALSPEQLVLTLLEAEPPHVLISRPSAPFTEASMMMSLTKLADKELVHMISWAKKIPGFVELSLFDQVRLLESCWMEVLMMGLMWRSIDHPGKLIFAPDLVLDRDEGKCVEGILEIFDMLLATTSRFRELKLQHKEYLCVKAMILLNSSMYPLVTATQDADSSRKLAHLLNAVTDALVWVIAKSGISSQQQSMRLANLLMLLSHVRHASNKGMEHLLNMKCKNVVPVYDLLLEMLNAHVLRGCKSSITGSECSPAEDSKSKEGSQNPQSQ
Sequence of Androgen receptor (Homo sapiens) (P10275 whole entry, looked up): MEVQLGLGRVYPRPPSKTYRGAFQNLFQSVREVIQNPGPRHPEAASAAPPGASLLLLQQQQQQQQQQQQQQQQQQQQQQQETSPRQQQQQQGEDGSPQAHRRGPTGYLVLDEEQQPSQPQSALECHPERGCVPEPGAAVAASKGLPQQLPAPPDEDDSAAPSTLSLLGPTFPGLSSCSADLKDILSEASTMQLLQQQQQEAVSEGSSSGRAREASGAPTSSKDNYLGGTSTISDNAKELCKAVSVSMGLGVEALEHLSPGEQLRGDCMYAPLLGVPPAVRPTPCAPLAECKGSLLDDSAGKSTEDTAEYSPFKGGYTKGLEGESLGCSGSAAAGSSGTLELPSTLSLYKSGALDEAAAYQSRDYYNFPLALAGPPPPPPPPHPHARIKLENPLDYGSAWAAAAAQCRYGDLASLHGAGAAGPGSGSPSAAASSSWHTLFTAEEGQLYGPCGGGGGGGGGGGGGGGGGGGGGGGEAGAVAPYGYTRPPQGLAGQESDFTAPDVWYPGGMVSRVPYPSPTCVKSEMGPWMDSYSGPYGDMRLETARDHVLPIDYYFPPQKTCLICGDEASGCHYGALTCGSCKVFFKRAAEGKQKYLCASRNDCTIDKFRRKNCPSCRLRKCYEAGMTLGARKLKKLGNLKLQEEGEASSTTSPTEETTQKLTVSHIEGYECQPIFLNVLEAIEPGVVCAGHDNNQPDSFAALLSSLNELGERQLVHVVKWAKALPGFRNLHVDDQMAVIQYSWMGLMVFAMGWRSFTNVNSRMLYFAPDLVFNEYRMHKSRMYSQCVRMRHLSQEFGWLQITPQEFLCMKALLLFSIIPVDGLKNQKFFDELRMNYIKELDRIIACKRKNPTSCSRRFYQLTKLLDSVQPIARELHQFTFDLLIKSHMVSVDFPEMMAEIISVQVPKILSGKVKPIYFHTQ

NC(=S)Nc1cccc2ccccc12
cytotoxicity increase [1]: 0.879% [at 6.97 µM]
viability change, negative = cytotoxic [2]: 0.661% [at 8.39 µM]
activity change, negative = inhibition [3]: 2.32% [at 8.39 µM]
activity change, negative = cytotoxicity [4]: -1.1% [at 8.39 µM]
viability change, negative = cytotoxic [5]: -0.646% [at 8.39 µM]
viability change, negative = cytotoxic [6]: 0.784% [at 8.39 µM]
activity change [7]: -0.099% [at 8.39 µM, hits give high values]
activity change, negative = inhibition [8]: 0.0462% [at 8.39 µM]
activation [9]: -0.309% [at 8.39 µM]
activity change, negative = cytotoxicity [10]: -0.514% [at 8.39 µM]
activity change, negative = cytotoxicity [11]: -0.0461% [at 8.39 µM]
activity change, negative = cytotoxicity [12]: 8.83% [at 8.39 µM]
cAMP activity change [13]: 4.82% [at 8.39 µM]

CN(C)N=Nc1ccccc1
Potency [1]: inactive
outcome [2]: inactive
Potency [3]: inactive
outcome [4]: inactive
Potency [5]: inactive
outcome [6]: inactive
Potency [7]: inactive
outcome [9]: inactive
Potency [14]: inactive
Potency [10]: inactive
Potency [11]: inactive
Potency [12]: inactive
outcome [13]: inactive

O=C(O)c1ccc[n+]([O-])c1
outcome [15]: inactive
outcome [2]: inactive
Potency [16]: inactive
outcome [17]: inactive
Potency [18]: inactive
outcome [4]: inactive
outcome [6]: inactive
Potency [7]: inactive
outcome [9]: inactive
Potency [14]: inactive
Potency [10]: inactive
Potency [11]: inactive
Potency [19]: inactive
Potency [12]: inactive
Potency [20]: inactive

NS(=O)(=O)c1cc(C2(O)NC(=O)c3ccccc32)ccc1Cl (configuration not stated)
Potency [1]: inactive
outcome [2]: inactive
Potency [18]: inactive
outcome [4]: inactive
outcome [6]: inactive
Potency [7]: inactive
Potency [8]: inactive
outcome [9]: inactive
Potency [14]: inactive
Potency [10]: inactive
Potency [12]: inactive

OC/C=C/c1ccccc1
Potency [1]: inactive
outcome [2]: inactive
Potency [18]: inactive
Potency [3]: inactive
outcome [4]: inactive
Potency [5]: inactive
outcome [6]: inactive
Potency [7]: inactive
Potency [14]: inactive
Potency [10]: inactive
Potency [11]: inactive
Potency [12]: inactive

CN1[C@@H]2CC[C@H]1CC(NC(=O)n1c(=O)[nH]c3ccccc31)C2 (some centres not stated)
outcome [15]: inactive
outcome [2]: inactive
Potency [16]: inactive
outcome [17]: inactive
Potency [18]: inactive
Potency [3]: inactive
outcome [4]: inactive
outcome [6]: inactive
Potency [7]: inactive
Potency [8]: inactive
outcome [9]: inactive
Potency [11]: inactive
Potency [19]: inactive
Potency [12]: inactive
Potency [20]: inactive

CCC(C)(C)C1CCC(OC)CC1 (configuration not stated)
Potency [1]: inactive
outcome [2]: inactive
outcome [17]: inactive
Potency [3]: inactive
outcome [4]: inactive
outcome [6]: inactive
Potency [7]: inactive
Potency [8]: inactive
outcome [9]: inactive
Potency [10]: inactive
Potency [11]: inactive
Potency [12]: inactive
Potency [20]: inactive

NC1CCN(c2cccc(Cl)n2)CC1
outcome [15]: inactive
outcome [2]: inactive
Potency [16]: inactive
Potency [18]: inactive
Potency [3]: inactive
outcome [4]: inactive
Potency [5]: inactive
outcome [6]: inactive
Potency [7]: inactive
Potency [8]: 1.33 µM (active)
Potency [14]: inactive
Potency [10]: inactive
Potency [11]: inactive
Potency [19]: inactive
Potency [12]: inactive

COc1nc(C)nc(N)n1
Potency [1]: inactive
outcome [2]: inactive
outcome [17]: inactive
Potency [3]: inactive
outcome [4]: inactive
Potency [5]: inactive
outcome [6]: inactive
Potency [7]: inactive
Potency [8]: inactive
outcome [9]: inactive
Potency [14]: inactive
Potency [10]: inactive
Potency [11]: inactive
Potency [12]: inactive
outcome [13]: inactive
